The values that follow come from PubChem BioAssay (EPA / NIEHS).

Molecules are shown by their SMILES. Results filed as inconclusive are left out. Calls of active or inactive are those of the source. The calls were made as follows, unless noted: active = hit-call score of the fitted dose curve at least 0.9, where 1 is the maximum; inactive = score below 0.9.

The nature of experiment [1]: ACEA_ER_80hr: ACEA Biosciences xCELLigence Real-Time Cell Analysis on Estrogen Receptor Agonism for Proliferation (AID 2282667; active = hit-call score of the fitted dose curve at least 0.9, where 1 is the maximum). The following applies: T47D proliferation, impedance (xCELLigence), 80 h. A digest of the protocol:
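Cell-growth kinetics were measured by impedance in T47D cells treated continuously with compound (top 100 uM final, 1:4 steps, 8 points). Activity at 80 h was scored as signal gain over the DMSO baseline.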

Experiment [2] is described as follows: APR_HepG2_CellCycleArrest_24hr: Apredica 24-hour HepG2 Assay for Cell Cycle Arrest (AID 2282905).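 Also: cell cycle arrest scored as ratio of 2N to 4N nuclear DNA content.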 The following applies: imaging, actives raise or lower the signal. The gist of the method:
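Compounds (0.39 to 200 uM, final DMSO 0.5% v/v) are applied to HepG2 cells for 24 hours; cells are then fixed, permeabilized and nuclei labeled with Hoechst 33342. Automated imaging measures DNA content, and activity is fitted in both directions against DMSO.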

Experiment [3] can be described thus: APR_HepG2_CellLoss_24hr: Apredica 24-hour HepG2 Assay for Cell Loss (AID 2282908). The following applies: high-content imaging. The gist of the method: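 Nuclear count serves as the viability measure: treated cells are fixed, permeabilized and labelled with Hoechst 33342, and six images per well are analysed to identify valid nuclei. Doses span 0.39–200 uM, and activity in either direction is scored against DMSO.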

Experiment [4] is described as follows: APR_HepG2_MicrotubuleCSK_24hr: Apredica 24-hour HepG2 Assay for Microtubule CSK Stabilty (AID 2282909). Particulars: HepG2 microtubule cytoskeleton imaging, actives raise or lower the signal. The gist of the method: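 Compounds were applied to HepG2 cells for 24 hours across 0.39–200 uM in duplicate, with final DMSO at 0.5% v/v. Fixed, permeabilized cells were labeled for alpha-tubulin and nuclei, and tubulin fluorescence was quantified by imaging, fitted bidirectionally against DMSO.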

Experiment [5] can be described thus: APR_HepG2_MitoticArrest_24hr: Apredica 24-hour HepG2 Assay for Mitotic Arrest (AID 2282910). Particulars: high-content imaging, actives raise or lower the signal. A digest of the protocol:
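High-content imaging of fixed HepG2 cells labeled with Hoechst 33342 and anti-phospho-histone H3, after 24 h treatment. Ten concentrations 0.39 to 200 uM in duplicate, final DMSO 0.5%; changes fitted both directions relative to DMSO.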

Experiment [6] in a line: APR_HepG2_MitoMembPot_24hr: Apredica 24-hour HepG2 Assay for Mitochondrial Membrane Potential (AID 2282911). The following applies: imaging, actives raise or lower the signal. A digest of the protocol:
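Human hepatoma HepG2 cultures received ten compound concentrations up to 200 uM for 24 hr. Membrane-potential dye signal, captured by automated fluorescence microscopy, was scored for gain or loss against DMSO controls.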

The nature of experiment [7]: APR_HepG2_MitoMass_24hr: Apredica 24-hour HepG2 Assay for Mitochondrial Mass (AID 2282912). Particulars: high-content imaging, actives raise or lower the signal. A digest of the protocol: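 After 24 hr of treatment at 0.39 to 200 uM, HepG2 cells take up 250 nM MitoTracker Red CMXRos for 30 min and are then fixed with 3.7% formaldehyde. Per-well images are quantified, and any change in either direction is scored against solvent.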

The nature of experiment [8]: APR_HepG2_p53Act_24hr: Apredica 24-hour HepG2 Assay for p53 Activation (AID 2282913).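 Also: p53 protein immunofluorescence averaged per cell in HepG2 with Hoechst nuclei.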 The following applies: high-content imaging, actives raise or lower the signal. A digest of the protocol: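 Automated fluorescence imaging quantifies p53 immunostaining in HepG2 cells after a 24 hr exposure (0.39–200 uM, duplicate, 0.5% DMSO). Nuclei are located by Hoechst 33342 staining.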

Experiment [9] in a line: APR_HepG2_CellCycleArrest_72hr: Apredica 72-hour HepG2 Assay for Cell Cycle Arrest (AID 2282914). Particulars: high-content imaging, actives raise or lower the signal. The gist of the method: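 Cell cycle arrest in HepG2 was scored from nuclear DNA content after 72 hr compound treatment (0.39–200 uM). Activity, either gain or loss, was fitted against the DMSO baseline.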

Experiment [10] is described as follows: APR_HepG2_NuclearSize_24hr: Apredica 24-hour HepG2 Assay for Nuclear Size (AID 2282907). The following applies: high-content imaging, actives raise or lower the signal. The gist of the method: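 Nuclear size is measured by fluorescence high-content imaging of Hoechst-labelled HepG2 nuclei after 24 hr of treatment (0.39–200 uM, 0.5% DMSO). Cells are fixed in 3.7% formaldehyde before staining, and DMSO serves as the baseline for bidirectional curve fitting.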

In the case of `OC[C@@H](O)[C@@H](O)[C@H](O)[C@H](O)CO`, the compound was called inactive in [1], in [2], in experiment [3], in [4], in experiment [5] and in experiment [6]. The call in experiment [7], in experiment [8] and in experiment [9] was inactive.

Consider `COc1cc(S(=O)(=O)O)c(C)cc1N=Nc1c(O)ccc2cc(S(=O)(=O)O)ccc12`, for which the result in experiment [1], in experiment [2], in experiment [10], in experiment [4], in experiment [5] and in experiment [7] was inactive. The compound was called inactive in experiment [8] and in [9]. In addition, the AC50 in experiment [6] is 100 µM (active).

Consider `O=c1[nH]cc(F)c(=O)[nH]1`, for which the compound was called inactive in experiment [1], in experiment [3], in experiment [4], in [5], in experiment [6] and in experiment [7]. Also, the compound was classed as inactive in experiment [8]. Also, the results for the AC50 in experiment [2] and in [9] were 1.06 µM (active) and 1.52 µM (active), respectively.

For the compound `Cc1ccc(C)c(O)c1C`, the compound was called inactive in [1], in experiment [2], in experiment [10], in experiment [4], in experiment [5] and in experiment [6]. Further, the outcome in experiment [7] and in experiment [8] was inactive. For the same compound, the AC50 in experiment [9] was 12 µM (active).

As for `Cc1cc(=O)[nH]c(=S)[nH]1`, the compound was called inactive in [1], in [2], in [10], in experiment [4], in experiment [5] and in experiment [6]. Further, the result in experiment [7], in experiment [8] and in experiment [9] was inactive.

For `COc1cccc2c1C(=O)c1c(O)c3c(c(O)c1C2=O)C[C@@](O)(C(=O)CO)C[C@@H]3O[C@H]1C[C@H](N)[C@H](O)[C@H](C)O1`, the outcome in experiment [1], in experiment [10], in experiment [4] and in experiment [6] was inactive. Also, the AC50 in [2] was 4.04 µM (active); in experiment [5], 1.72 µM (active); in [7], 24.6 µM (active); in [8], 0.276 µM (active); in [9] it was 3.58 µM (active).

In the case of `CC(=O)C(C)=CC1C(C)=CCCC1(C)C` (centres undefined), the compound was called inactive in experiment [1], in experiment [2], in experiment [3], in experiment [4], in experiment [5] and in experiment [6]. The compound was classed as inactive in experiment [7], in experiment [8] and in experiment [9].

Take `CCCc1cc(=O)[nH]c(=S)[nH]1`: the AC50 in experiment [1] was 0.747 µM (active). Further, the result in experiment [2], in experiment [10], in [4], in experiment [5], in experiment [6] and in [7] was inactive. The compound was classed as inactive in experiment [8] and in experiment [9].

With `CC1(C)NC(=O)NC1=O`, the call in [1], in experiment [2], in experiment [10], in experiment [4], in experiment [5] and in experiment [6] was inactive. Further, the compound was classed as inactive in experiment [7], in experiment [8] and in [9].

For the compound `NCC1(Cc2noc(=O)[nH]2)CCCCC1`, the result in experiment [1], in experiment [2], in [10], in experiment [4], in experiment [5] and in experiment [6] was inactive. Besides, the call in experiment [7], in experiment [8] and in experiment [9] was inactive.

As for `CCCCCCCCCCO`, the AC50 in experiment [1] is 19.8 µM (active). Also, the result in [2], in experiment [10], in [4], in experiment [5], in [6] and in [7] was inactive. The call in [8] and in [9] was inactive.

With `CCc1c(C(=O)NN2CCCCC2)nn(-c2ccc(Cl)cc2Cl)c1-c1ccc(Br)cc1`, the AC50 was 1.69 µM (active) in experiment [1]; 27.9 µM (active) in experiment [2]; 39 µM (active) in [4]; 46.8 µM (active) in [5]; 47 µM (active) in experiment [7]; 14.6 µM (active) in [9]. Further, the outcome in [10], in experiment [6] and in experiment [8] was inactive.

Regarding `CCCCOC(=O)CCCCCCCCC(=O)OCCCC`, the call in experiment [1], in experiment [2], in experiment [3], in [4], in experiment [5] and in experiment [6] was inactive. Further, the compound was classed as inactive in experiment [7], in experiment [8] and in [9].

As for `CCOc1ccc2c(c1)C(C)=CC(C)(C)N2`, the result in experiment [1], in experiment [2], in experiment [10], in experiment [4], in [5] and in experiment [6] was inactive. The result in experiment [7], in experiment [8] and in experiment [9] was inactive.

For the compound `CN1CCN(Cc2cc(-c3ccc4[nH]c(=O)oc4c3)co2)[C@@H](c2ccc(F)cc2)C1`, the result in [1], in experiment [2], in experiment [10], in experiment [6] and in experiment [7] was inactive. In addition, the AC50 was 148 µM (active) in [4], 42.1 µM (active) in experiment [5], 65.2 µM (active) in experiment [8] and 83.5 µM (active) in experiment [9].

`CCCCCC(=O)O`: the compound was classed as inactive in experiment [1], in experiment [2], in experiment [10], in [4], in experiment [5] and in experiment [6]. In addition, the call in experiment [7], in experiment [8] and in [9] was inactive.

As a reminder, the AC50 is the concentration giving half of the maximal activity seen.
